A selection: hits, their analogues and other compounds. The true share with any hit is near 4%.
TRPM1 prom inh: MITF TRPM1 promoter inhibition in SK-MEL-5 cells | SK-MEL-5 TRPM1 promoter luciferase, 24 h | inhibition, % at 12.5 µM | 0.83% of 330,000 active | AID 488899;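 active means mean inhibition across replicates of 60% or more, whatever share of single replicates reaches that level; inconclusive means some that reach 60%, reason not given; inactive means mean inhibition across replicates below 60%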
esBAF inh: inhibitors of esBAF chromatin remodeling in mouse ES cells | Bmi1-luciferase knock-in reporter, 24 h; 100% = twice the neutral-well signal | reporter increase, % at 12.5 µM | 2% of 350,000 active; in the data active means activation above about 40%; inconclusive means no clear call, values can overlap the other calls;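 further: 0% = median of the plate's neutral control wells and 100% = double that signal; a rise in the Bmi1 reporter signal indicates esBAF inhibition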
PAX8 inh HTS: lowers PAX8-driven luciferase in RMG-I cells. RMG-I TPO-luciferase reporter, SteadyGlo, 24 h. inhibition, % at 12.6 µM. 1.2% of 360,000 active. AID 652154;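 active means mean replicate inhibition at least 60% with every replicate also reaching 60%; inconclusive means only one of the two criteria is met; inactive means mean below 60% and not all replicates reaching 60%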;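 further: luciferase light reporting Pax8 driven TPO promoter activity; plate controls were median of neutral control wells for no effect and mitoxantrone controls for full effect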
Wnt bcat act: activates Wnt/beta-catenin signaling in a reporter cell assay | 1.2% of 300,000 active | activator, plate reader | activation, % at 9.35 µM; in the data active means activation above about 30%, passing the limit was not always enough; inconclusive means no clear call, values can overlap the other calls;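 further: 0% = neutral control wells and 100% = positive control wells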
EWS-Fli block: EWS/Fli transcriptional activity inhibition; A673 NR0B1-luciferase reporter, viability-normalised; 0.67% of 350,000 active; inhibition, % at 12.6 µM; AID 651661;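 active means mean inhibition of at least 50% after viability correction, with every replicate also passing that limit; inconclusive means mean reaches 50% but only one of two replicates passes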;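 further: firefly luciferase signal divided by Alamar Blue viability fluorescence both relative to DMSO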
MITF TRPM1 HTS: activators of MITF-driven TRPM1 promoter activity in SK-MEL-5 cells | activation, % at 12.5 µM | 0.75% of 300,000 active | SK-MEL-5 TRPM1-promoter luciferase, 24 h; % of positive control, neutral wells = 0;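 active means mean activation of at least 80% with every replicate also reaching 80%; inconclusive means mean reaches 80% but some replicate falls short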;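 further: 0% = neutral control wells and 100% = parthenolide positive control wells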
The depositor's hits bear a star; ? = inconclusive; / = no result given.

SMILES	TRPM1 prom inh	esBAF inh	PAX8 inh HTS	Wnt bcat act	EWS-Fli block	MITF TRPM1 HTS
Cc1cccc(Nc2cc(C)c3c(O)cccc3n2)c1C	-46	60*	-63	20	-21	36
Cc1nc2ccc3nc(NC(=O)c4ccc5c(c4)OCCO5)sc3c2s1	-18	15	/	/	/	20
COc1ccc(S(=O)(=O)N(C)C[C@@H]2OCCCC[C@H](C)Oc3ccc(NC(=O)NC4CCCCC4)cc3C(=O)N([C@@H](C)CO)C[C@@H]2C)cc1	/	3	66*	/	13	/
Cc1ccc(-c2cn3cccc(C)c3n2)cc1	8	/	-69	1	2	-6
Nn1c(SCc2ccccc2F)nnc1-c1cccnc1	/	/	-116	52*	-72	/
CCc1ccc(N=C2N=C(N)c3ccccc32)cc1	-4	?	/	-3	/	7
O=C(NCC[C@@H]1CC[C@@H](NS(=O)(=O)c2cccc(F)c2)[C@H](CO)O1)C1CCCC1	/	-1	-6	/	10	/
COc1ccc(-c2cc(C(=O)NC(C)C)no2)cc1	-110	/	/	/	/	105*
Cc1c(Cl)cccc1-c1ccc(C(=O)N2CCN(c3ccc([N+](=O)[O-])cc3)CC2)o1	5	6	/	0	/	-3
COc1ccc2c3c(n(C)c2c1)[C@@H](CO)N(CC1CC1)CC31CCN(C(=O)c2ccc(F)cc2)CC1	/	/	5	/	6	/
O=C(N/N=C\c1cn(-c2ccccc2)nc1-c1ccccc1)c1ccc(Br)o1	12	30	/	-2	/	-13
Cc1ccnc(NC(=O)c2ccc(Cl)c(NC(=O)c3ccccc3C)c2)c1	4	-2	/	/	/	/
COc1cc(C)ccc1OCC(=O)NC1CCCCCC1	-83	69*	-216	-1	-81	?
c1cc(-c2noc(CCC3CCCC3)n2)ccn1	-23	/	/	/	/	24
COc1ccc2c3c([nH]c2c1)[C@@H](CO)N(Cc1ccccc1)CC31CCN(S(=O)(=O)c2ccc(C)cc2)CC1	/	/	/	/	12	/
COC(=O)c1sccc1N/N=C/c1ccc(OC)c(OC)c1OC	-65	52*	-163	13	-105	70
COc1ccc(C(C#N)=C2C=CC(=NO)C=C2)cc1	-2	/	-35	4	6	4
Cc1c(C(=O)O)oc2c(F)cccc12	5	/	-4	-1	1	-4
O=C(Nc1nnc(Cc2ccc(F)cc2)s1)Nc1ccccc1F	-18	8	-10	6	-9	14
Cc1nc2c(-c3ccc(Cl)cc3)c(C)[nH]n2c(=O)c1Cc1ccccc1	39	/	62*	-14	14	-40
Cc1ccccc1Nc1nc(N)nc(CN(C)c2ccccc2)n1	-23	47*	/	/	/	29
Cc1ccc2[nH]c(=O)c(CN(CCc3ccccc3)C(c3nnnn3Cc3ccco3)C(C)C)cc2c1 (stereo unspecified)	8	/	10	36*	10	-6
N=C1N(/N=C/c2ccccc2)C(=Nc2ccccc2)C(=S)N1c1ccccc1	-58	60*	/	/	/	/
